# Experimental data published in the supplement of paper PMC6555819.
# Assays:
# Assay in all cases: PBM binding z-score (relative to random genomic background probes); higher = stronger binding; sequences stand for … in GC…GCGATTGACAGCGTAGAATGAAGG
# [1] = system: FXR:RXRa (NR concentration 270 nM, RXRa partner concentration 90 nM)
# Summary of the method: (§1)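 For binding z-scores, the reference was random background probes on custom Agilent 4×180K protein-binding microarrays. These arrays were incubated 1 h with ligand-free nuclear receptor dimers in PBS pH 7.4, 2% milk, 0.02% Triton X-100, 1 mM DTT, 0.2 mg/mL BSA and 0.4 mg/ml salmon testes DNA. Fluorescence was scanned after antibody detection of each partner (one per run) and regression-normalized.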
# [2] = system: LXRa:RXRa (NR concentration 270 nM, RXRa partner concentration 90 nM)
# Summary of the method: as §1
# [3] = system: LXRa homodimer (NR concentration 270 nM)
# Summary of the method: as §1
# [4] = system: LXRb:RXRa (NR concentration 270 nM, RXRa partner concentration 90 nM)
# Summary of the method: as §1
# [5] = system: LXRb homodimer (NR concentration 270 nM)
# Summary of the method: as §1
# [6] = system: PPARa:RXRa (NR concentration 270 nM, RXRa partner concentration 90 nM)
# Summary of the method: as §1
# [7] = system: PPARg:RXRa (NR concentration 180 nM, RXRa partner concentration 90 nM)
# Summary of the method: as §1
# [8] = system: PPARg:RXRa 270nM:90nM, anti-RXR (NR concentration 270 nM, RXRa partner concentration 90 nM)
# Summary of the method: as §1
# [9] = system: PPARg:RXRa 30nM:10nM, anti-RXR (NR concentration 30 nM, RXRa partner concentration 10 nM)
# Summary of the method: as §1
# [10] = system: PPARg:RXRa 90nM:30nM, anti-RXR (NR concentration 90 nM, RXRa partner concentration 30 nM)
# Summary of the method: as §1
Sequence,PBM binding z-score [1],PBM binding z-score [2],PBM binding z-score [3],PBM binding z-score [4],PBM binding z-score [5],PBM binding z-score [6],PBM binding z-score [7],PBM binding z-score [8],PBM binding z-score [9],PBM binding z-score [10]
TCATATAGGTAAAAGGTGAAGGTCGGTGTGGTAA,1.92,1.85,0.375,2.08,0.359,5.23,9.08,8.43,8.12,8.44
CCTAGTTGGTCAAGGTCACACAGGCTATAGGTAC,4.41,4.07,1.88,3.56,0.583,4.31,3.32,3.88,1.62,2.62
GGAACGAGGGCATAGTTGATAGCATCTGTCGACG,0.364,0.0828,-0.66,0.126,-0.441,2.33,3.64,5,2.9,4.54
TGAGTGAGGTTATAAGATCAGGGAACGTTGCAAA,1.06,1.07,-0.22,0.866,0.134,2.47,0.711,1.23,0.53,0.855
CCAGGCAGGTGAAAGGTAACTCAGTCTGGTACGC,0.326,0.496,-0.353,0.47,-0.921,3.13,5.95,6.52,4.44,7.19
CGTCCAGGGTCAAGGTCAGTGAAAGAGACTCGAA,7.27,4.72,0.165,4.58,-0.131,6.04,6.91,6.41,3.27,5.71
CGTCCAAGGTCAGCAGGTCAATGAAAGCGACGTG,6.32,4.32,0.919,3.56,-0.0922,5.37,5.19,5.03,1.33,3.38
TGAATGAGGTTAAAGATCAGGGACCGTGGCGTCG,2.75,2.5,-0.345,1.45,0.253,4.71,5.75,6.16,5.21,6.9
CTCGAAAGCTCGTGCTCAGGTGAGTATACCAAAC,-0.575,-0.866,-0.669,-0.84,-0.65,-0.803,-0.599,-0.812,-0.841,-0.913
ACTAGTTGGTCAGCTCAGGTCACACACAATTCGG,1.73,1.66,1.68,1.95,0.675,2.03,1.04,0.796,-0.0327,0.521
TCTGCTAGGCCAGTTGGTCAGCTAACGAGCTGCC,-3.09,-0.955,-1.26,-1.27,-0.666,-0.606,-1.07,0.229,0.768,0.446
TAGCCTAGGGCAGATCGGGCCAGTATACGCTATA,-0.551,-0.549,-0.559,-0.757,-1.16,-0.359,0.168,-0.585,-0.695,-0.348
GGACCGAGGGCAAGTTGATAGCAGAGTTTGATGG,0.721,0.322,-0.497,0.0428,-0.812,0.868,0.401,0.00699,-0.601,-0.0881
GCTCGGAGGACAAGGTCAGCGCTTTGTCCGTAGA,2.42,2.15,-0.539,1.88,-0.677,2.94,0.785,2.1,-0.477,0.958
TGAATGAGGTTATAGGATCAGGGAACGTTGCAAA,1.98,1.6,-0.459,1.39,-0.108,3.28,2.06,2.51,1.15,2.08
CTCGAAAGGTCGGTTTAGGTGAGTATACGGATAA,2.13,1.54,-0.093,1.7,0.329,2.44,0.282,1.04,-0.0408,0.683
CTCGAAAGGTCGGTTGAGGTGAGTATCCGGATAA,2.5,1.81,-0.338,1.44,0.0486,2.71,0.0243,1.33,-0.0688,0.975
CAGCCTAGGTCAGAGCCAGTATAGGAGGAACGTT,1.65,0.992,-0.0153,0.607,-0.514,1.69,0.786,0.566,-0.211,0.234
GATACAGGGTCCAGGCCAGAGTACGCGTATTGAT,-0.251,-0.534,-0.485,-0.738,-0.692,-0.292,0.664,-0.347,-0.488,-0.478

Sequence,PBM binding z-score [1],PBM binding z-score [2],PBM binding z-score [3],PBM binding z-score [4],PBM binding z-score [5],PBM binding z-score [6],PBM binding z-score [7],PBM binding z-score [8],PBM binding z-score [9],PBM binding z-score [10]
CGAACTAGCTCATTGACAGGACAGTGAATAGTAA,-0.457,-0.373,0.0523,-0.29,-0.335,-0.257,0.0799,-0.461,-0.245,-0.396
GCTGCTAGGTCAGGTTGGTTAGCTAACGGGTACG,1.06,0.689,-0.475,0.322,-0.199,1.24,0.149,0.709,-0.629,0.079
AGAACGAGGGCAATGGGTTGATAGCACGGGTGGC,0.877,0.764,-0.127,0.316,0.02,1.67,1.78,1.38,-0.00991,1.08
CATACTAGGTCAAGAGGTCAAAGTCCGCTTCCCG,7.24,6.42,7.38,5.6,2.49,6.35,8.96,7.68,5.59,7.65
TCATATAGGTAAATGCTAGGTGAAGGTCCGATCT,0.907,0.779,0.342,0.347,0.0631,1.29,0.837,2.13,3.86,2.91
AGAAGGAGGGCACGCTGAGTTGATAGCAGAGTAG,0.55,0.52,-0.359,0.551,0.0256,1.83,1.89,1.81,0.436,1.01
TCTAGTTGGTCAAATGTCACACACTCGAAATGCG,0.894,0.965,0.736,1.29,0.913,2.93,5.26,6.74,5.88,7.55
ATCTCTAGGTAACCAAGTTCTGTGAATGCCGAAC,0.602,0.255,0.186,0.427,0.457,0.701,0.399,0.795,0.343,0.427
GCATATAGGTACTACAAGGTGAAAGTCCGATTGT,0.689,-0.132,-0.343,0.0572,-0.233,0.972,0.697,0.784,0.264,0.566
CAAACTAGGTCACGAAAGGTCAGAGTCGAATGAC,6.76,7.61,5.28,6.37,1.23,5.96,10.3,7.74,6.9,8.34
CTCGAAAGGTAGTGCTCAGGTGAGTATACCAAAC,-0.118,-0.487,-0.334,-0.319,-0.503,-0.373,-0.362,-0.344,-0.375,-0.618
CCTACTGGGCCATTCAAAGGTCATTGATCATATG,3.24,4.61,6.31,4.29,0.576,4.43,3.07,4.03,1.44,3.35
ATCACTAGGTAAAGATAGTTCAGTGAATGCAAAT,0.213,3.82,0.581,0.654,0.171,0.991,1.13,0.685,0.585,0.404
CAAACTCGGTCAAGAGGTCAAAGTCCGCTTCCCG,6.2,5.96,6.55,5.13,1.61,5.82,5.83,5.99,3.41,5.47
GCGACCGGGGCATCAGCAGGTTACCATAACTTAA,0.256,0.277,-0.271,0.643,-0.263,1.17,0.512,-0.0952,-0.743,-0.899
TCATATAGGTACAAGGTGAAAGTCGGTGTGGTAA,0.883,1.08,0.335,1.18,0.0749,3.3,4.66,5.75,5.85,6.21
GGAACGAGGGCATTCGAGTAGATAGCATGGCGAT,0.816,0.394,-0.428,0.0953,-0.937,1.33,1.11,0.886,-0.0142,0.304
GCTTACGGGACAAAGGTTATAGCATGAATAGAAT,1.23,1.56,0.265,2.04,-0.135,4.42,7.78,7.39,6.27,8.27
GCTGCTTGGTCAGGTTGGTCAGCTAACGGGTACG,-0.11,-0.383,-0.554,-0.457,-0.187,-0.407,-0.682,-0.648,-0.905,-1.09
